Source: PubChem BioAssay AID652054 (National Center for Advancing Translational Sciences (NCATS), 2013)
The whole screen tested about 360,000 compounds, of which about 9,100 (2.5%) were called active. Inconclusive results (about 4%) are left out. No stated cut-off is given here; in the data, active means max response below about -50%; inconclusive means no clear call, values can overlap the other calls; inactive means above that. Only a selection was taken, and actives are over-represented in it overall.
On the % scale 0 is the no-effect control and ±100 the full control effect.

The compounds below were run against D(3) dopamine receptor (Homo sapiens) (UniProt P35462) (assay: qHTS of D3 Dopamine Receptor Antagonist: qHTS). Conditions: D3R cells, DiscoveRx beta-arrestin luminescence, antagonist mode; hits give low values.
Sequence of D(3) dopamine receptor (Homo sapiens) (P35462 whole entry, looked up): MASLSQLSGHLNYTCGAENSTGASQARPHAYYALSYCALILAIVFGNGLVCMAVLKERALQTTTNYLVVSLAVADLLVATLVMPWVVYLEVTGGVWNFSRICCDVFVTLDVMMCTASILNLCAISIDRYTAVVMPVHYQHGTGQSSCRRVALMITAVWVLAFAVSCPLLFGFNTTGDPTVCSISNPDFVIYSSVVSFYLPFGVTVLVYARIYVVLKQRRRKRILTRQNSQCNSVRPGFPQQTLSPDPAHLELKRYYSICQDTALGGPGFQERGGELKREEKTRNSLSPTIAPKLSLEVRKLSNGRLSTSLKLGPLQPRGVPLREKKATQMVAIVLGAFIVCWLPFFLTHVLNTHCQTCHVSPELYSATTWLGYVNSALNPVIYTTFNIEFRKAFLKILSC
Procedure, shortened: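 Cells plated overnight at 1500 cells/well, then exposed to library compounds with dopamine controls for 90 minutes at 37 degrees C. DiscoveRx reagent added for 30–60 minutes at room temperature; luminescence read, quantitative HTS format.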
In the case of `O=c1c2c3c(sc2n(CCN2CCCC2)c(=O)n1Cc1ccccc1)CCCCC3`, the max response, negative = inhibition is reported as -21.9% (inactive).
`CCOc1ccccc1NC(=O)Nc1cc(OC)ccc1OC` was tested, and the max response, negative = inhibition was -69.8% (active).
With `COc1ccc(CNC(=O)CN2CCC(n3nnc4cc(F)ccc43)CC2)cc1` the max response, negative = inhibition was -83.8% (active).
For `CCC(C(=O)Nc1c(C)cccc1C)n1c(-c2cc(C)cs2)nc2ccccc21` (centres undefined), the max response, negative = inhibition was -4.88% (inactive).
With `CCCOc1ccc(F)cc1-c1cc(C(=O)Nc2ccc(F)c(Cl)c2)[nH]n1` the max response, negative = inhibition was -15.7% (inactive).
`Cc1ccc(S(=O)(=O)N2CCOCC2)cc1NC(=O)c1ccncc1` was tested, and the max response, negative = inhibition was -9.56% (inactive).
`CCOc1ccc(CCN2C(=O)c3cccnc3C2=O)cc1OCC` was tested, and the max response, negative = inhibition was -22% (inactive).
With `Cc1ccc(C(=O)NC(=S)Nc2ccc3[nH]c(=O)[nH]c3c2)cc1C` the max response, negative = inhibition was -9.59% (inactive).
For `CCOC(=O)C(C(=O)c1ccccc1)C(c1ccccc1)c1nccc2ccccc12` (centres undefined), the max response, negative = inhibition was -11.4% (inactive).
For `CCOc1ccc(CCN2C(=O)C(=O)N([C@@H](CC(C)C)CN3CCC[C@H]3CN3C(=O)C(=O)NC[C@@H]3Cc3ccccc3)C[C@@H]2CC(C)C)cc1`, the max response, negative = inhibition was 2.39% (inactive).
For `O=C(NCC1CCC(C(=O)O)CC1)OCc1ccccc1` (centres undefined), the max response, negative = inhibition was 22% (inactive).
In the case of `O=C(/C=C/[C@H]1O[C@@H](n2cnc3c(NC(=O)c4ccccc4)ncnc32)[C@H](O)[C@@H]1O)NCc1ccccc1`, the max response, negative = inhibition is reported as 0% (inactive).
For `CCN(CC)c1ccc([N+](=O)[O-])cc1C(=O)O`, the max response, negative = inhibition was 9.06% (inactive).
With `COc1cccc(NC(=O)Nc2ccc(F)cc2)c1` the max response, negative = inhibition was 3.65% (inactive).
For `COc1ccc(Nc2oc(-c3ccccc3Cl)nc2C#N)cc1`, the max response, negative = inhibition was -54.1% (active).
With `CN1CCN(c2ccncc2S(=O)(=O)N2CCCC2)CC1` the max response, negative = inhibition was 22.6% (inactive).
`COc1cccc(OC)c1C(=O)N1CCN(Cc2ccccc2F)CC1` was tested, and the max response, negative = inhibition was -6.64% (inactive).
For `COc1cc(NC(=O)NCC2CCN(Cc3ccc(C)cc3)CC2)cc(OC)c1OC`, the max response, negative = inhibition was -16.2% (inactive).
For `COc1ccccc1NC(=O)C1CCN(C(=O)c2ccc(C(C)(C)C)cc2)CC1`, the max response, negative = inhibition was -52% (active).
`COC(=O)[C@@]12C[C@@H](CC(=O)NCCCCc3ccccc3)C(=O)N(CCc3ccc(OC)c(OC)c3)C1=CCC(C)(C)C2` was tested, and the max response, negative = inhibition was -7.78% (inactive).
In the case of `Cc1cc(O)ccc1-c1cc(C(=O)NCc2cc(C(F)(F)F)cc(C(F)(F)F)c2)[nH]n1`, the max response, negative = inhibition is reported as -17.9% (inactive).
For `COc1ccccc1CC1(C)C(=O)Nc2ccc(OC(F)(F)F)cc21` (centres undefined), the max response, negative = inhibition was -16.9% (inactive).
In the case of `CC1(C(=O)NCc2ccccc2)CN(S(C)(=O)=O)CC(=O)N1CC(F)(F)F` (centres undefined), the max response, negative = inhibition is reported as 17.5% (inactive).
In the case of `CCOC(=O)c1c(S(=O)(=O)NCC(=O)Nc2ccc(C)cc2)c(C)n(C)c1C`, the max response, negative = inhibition is reported as -0.327% (inactive).
In the case of `COCCNc1ncnc2c1ncn2[C@H]1CN(Cc2ccc(OC)cc2)C[C@@H](CO)O1`, the max response, negative = inhibition is reported as 6.87% (inactive).
With `C[C@H]1CN([C@@H](C)CO)C(=O)CCCn2cc(nn2)CO[C@@H]1CN(C)S(=O)(=O)c1ccccc1C#N` the max response, negative = inhibition was -12.5% (inactive).
`O=C(NC(=O)N1CCOCC1)c1ccccc1` was tested, and the max response, negative = inhibition was 160% (inactive).
With `CNC(=O)C1CN(C(=O)c2cccc(S(=O)(=O)N3CCc4ccccc43)c2)c2ccccc2O1` (centres undefined) the max response, negative = inhibition was -27.2% (inactive).
In the case of `Cc1ccc2[nH]c(=O)c(CN3CCCCC3)c(-c3ccccc3)c2c1`, the max response, negative = inhibition is reported as 16.1% (inactive).
With `Cc1cn([C@H]2C[C@H](O)[C@@H](/C=C/C(=O)NCCCc3ccccc3)O2)c(=O)[nH]c1=O` the max response, negative = inhibition was 0% (inactive).
For `CC1CN(C(=O)CCC(=O)NCCCN2CCC(Cc3ccccc3)CC2)c2cc(Cl)ccc2O1` (centres undefined), the max response, negative = inhibition was -69.6% (active).
With `CCC(=O)N1CCC(C)(C(=O)Nc2cc(OC)c(OC)c(OC)c2)C1` (centres undefined) the max response, negative = inhibition was 16.4% (inactive).
In the case of `CCCNC(=O)C1(C)CCN(Cc2csc(-c3ccc(Cl)cc3)n2)C1` (centres undefined), the max response, negative = inhibition is reported as -103% (active).
In the case of `CC=CCn1c(SCCCc2ccccc2)nc2c1c(=O)[nH]c(=O)n2C`, the max response, negative = inhibition is reported as 41.3% (inactive).
`CCn1c(O)c(N=NC(=O)c2cccc(S(=O)(=O)N3CCCCC3)c2)c2ccccc21` was tested, and the max response, negative = inhibition was 6.1% (inactive).
`CC1(C(=O)NS(=O)(=O)c2cccc(F)c2)CCN1C(=O)Cc1ccc(Cl)cc1Cl` (centres undefined) was tested, and the max response, negative = inhibition was -11% (inactive).
In the case of `O=C(CSc1nnc(-c2cccnc2)n1Cc1ccco1)c1ccc(Cl)c(Cl)c1`, the max response, negative = inhibition is reported as 25.5% (inactive).
For `CCOc1ccccc1OCCCNCc1ccccc1`, the max response, negative = inhibition was -58.9% (active).
With `O=C1[C@H]2[C@@H](c3ccc(C(F)(F)F)cc3)N[C@]3(CCCN(Cc4ccc(Br)cc4)C3=O)[C@H]2C(=O)N1Cc1ccccc1` the max response, negative = inhibition was 29.8% (inactive).
`C[C@@H]1CN([C@H](C)CO)S(=O)(=O)c2ccc(C#C[C@@H](C)O)cc2O[C@@H]1CN(C)Cc1ccc(-c2ccccc2)cc1` was tested, and the max response, negative = inhibition was 4.33% (inactive).
In the case of `COc1ccc(C(=O)NCC[N+](C)(C)C)cc1`, the max response, negative = inhibition is reported as 7.47% (inactive).
With `CC1CCCN(CC(=O)Nc2cc(Cl)ccc2Oc2ccccc2)C1` (centres undefined) the max response, negative = inhibition was 0.948% (inactive).
For `CC1(C)OC(=O)C2=C(C[C@@H](C3CC3)O[C@H]2c2ccc(Cl)cc2)O1`, the max response, negative = inhibition was 49.4% (inactive).
In the case of `CCOC(=O)N1CCN(S(=O)(=O)c2ccc(Br)cc2)CC1`, the max response, negative = inhibition is reported as 8.1% (inactive).
With `O=C(CN1CCN(S(=O)(=O)c2ccc(Br)cc2)CC1)Nc1ccccc1C(=O)c1ccccc1` the max response, negative = inhibition was -71.6% (active).
`CC1(C)Cc2ccccc2-c2[nH]c(=S)[nH]c(=O)c21` was tested, and the max response, negative = inhibition was -54.5% (active).
In the case of `COc1ccc(OCC(=O)Nc2ccc(N3CCC(C)CC3)cc2)cc1`, the max response, negative = inhibition is reported as -0.541% (inactive).
For `CC1=C(C(=O)N(C)C)CC(CC(=O)NCCN2CCOCC2)C(=O)N1Cc1ccccc1` (centres undefined), the max response, negative = inhibition was -7.58% (inactive).
In the case of `COc1ccc([C@H]2CC(=O)C=C(c3ccc(CO)cc3)C2)cc1`, the max response, negative = inhibition is reported as 3.98% (inactive).
In the case of `CN(C)CCCn1c(=O)n(Cc2ccccc2)c(=O)c2c3c(sc21)CCCCC3`, the max response, negative = inhibition is reported as -52.1% (active).
With `COCCCNCC(=O)Nc1sc(C)c(C)c1C(=O)OC` the max response, negative = inhibition was -52.8% (active).
With `CSC1=NN(c2ccccc2)CN(c2ccccc2)N1C` the max response, negative = inhibition was -6.6% (inactive).
`CC(NC(=S)Nc1ccccc1)C1COc2ccccc2O1` (centres undefined) was tested, and the max response, negative = inhibition was 1.63% (inactive).
`Cc1ccc(C)c(C(O)c2ncc(-c3cccc4ccccc34)[nH]2)c1` (centres undefined) was tested, and the max response, negative = inhibition was -3.53% (inactive).
In the case of `CCC(C)(C)n1nnnc1C(c1cccs1)N1CCN(c2nc3ccccc3s2)CC1` (centres undefined), the max response, negative = inhibition is reported as -16.1% (inactive).
`COC(=O)c1ccc(Oc2nc(Nc3ccc(F)cc3)nc(N3CCCC3)n2)cc1` was tested, and the max response, negative = inhibition was -22.6% (inactive).
With `CSCc1nnc(NC(=O)c2ccc(S(=O)(=O)N3CCCCC3C)cc2)o1` (centres undefined) the max response, negative = inhibition was -20% (inactive).
For `COc1ccc(CN2CCC(C)(Oc3cccc(F)c3)C2)c2ccccc12` (centres undefined), the max response, negative = inhibition was -6.36% (inactive).
`COC(=O)c1cc(NC(=O)Cc2ccccc2[N+](=O)[O-])ccc1Cl` was tested, and the max response, negative = inhibition was -7.17% (inactive).
With `CCCN1C2CCCC1CC(NC(=O)c1cccc(OC)c1)C2` (centres undefined) the max response, negative = inhibition was 9.66% (inactive).
`O=C(/C=C\c1ccc2c(c1)OCO2)NC1(C(=O)Nc2ccc3c(c2)OCCO3)CCCCC1` was tested, and the max response, negative = inhibition was -59.6% (active).
In the case of `Cc1cc(NC(=O)CCN2CCN(Cc3ccccc3)CC2)ccc1Br`, the max response, negative = inhibition is reported as -20.3% (inactive).
`CCCNC(=O)C1(C)CCCN(C(=O)c2oc3ccccc3c2C)C1` (centres undefined) was tested, and the max response, negative = inhibition was -13.3% (inactive).
For `COc1ccc(-c2[nH][nH]c(=O)c2NC(=O)c2ccc([N+](=O)[O-])cc2)cc1`, the max response, negative = inhibition was -25.3% (inactive).
With `COc1cc(C)c(C)cc1S(=O)(=O)N1CCCc2ccccc21` the max response, negative = inhibition was -64.6% (active).
For `COCc1cccc(-c2csc(C(O)c3ccc(F)cc3)n2)c1` (centres undefined), the max response, negative = inhibition was 0% (inactive).
`Cc1ccsc1/C=N/n1c(=S)[nH]nc(C)c1=O` was tested, and the max response, negative = inhibition was -20.9% (inactive).
With `CC1(C(=O)Nc2cccc3cccnc23)CCN1C(=O)CCC1CCCC1` (centres undefined) the max response, negative = inhibition was 0% (inactive).
In the case of `CCOC(=O)c1c(S(=O)(=O)Nc2ccc(CN3CCC(C)CC3)cc2)c(C)n(C)c1C`, the max response, negative = inhibition is reported as -51% (active).
With `CC(C)Cc1ccc(-c2cc3nc(NCc4cccc(Cl)c4)ccn3n2)cc1` the max response, negative = inhibition was 16.3% (inactive).
In the case of `CNC(=O)C(NC(=O)c1ccccc1)=C(C)C`, the max response, negative = inhibition is reported as 0.178% (inactive).
In the case of `CC(=O)Oc1ccc(Cn2c(C)c(C(=O)NCc3ccc(C#N)cc3)sc2=O)cc1`, the max response, negative = inhibition is reported as -1.7% (inactive).
For `CC(=O)NCc1ccc(S(=O)(=O)NC2CCN(Cc3ccccc3)CC2)cc1`, the max response, negative = inhibition was -11.1% (inactive).
In the case of `O=C(Cn1c(=O)sc2ccccc21)Nc1ccc2c(c1)OCCO2`, the max response, negative = inhibition is reported as 7.52% (inactive).
`O=C(CC1NCCc2ccccc21)Nc1cccc(Cl)c1` (centres undefined) was tested, and the max response, negative = inhibition was -95.5% (active).
With `Cc1ccc(CCC(=O)Nc2ncc(Cc3cc(Cl)ccc3Cl)s2)o1` the max response, negative = inhibition was -12.7% (inactive).
`Cc1ccc(CN2CC(N3CCC(Cc4ccccc4)CC3)CS2(=O)=O)cc1` (centres undefined) was tested, and the max response, negative = inhibition was 6.13% (inactive).
In the case of `O=C(CCN1CCc2ccccc2C(O)(c2ccccc2)C1)c1ccc2c(c1)OCCO2` (centres undefined), the max response, negative = inhibition is reported as -73.7% (active).
With `c1ccc(CNCc2ccc(CNCc3ccccc3)cc2)cc1` the max response, negative = inhibition was -21.6% (inactive).
`COc1ccc(CN2C(=O)C(CC(=O)NCc3cccc4ccccc34)CC(C(=O)N3CCOCC3)=C2C)cc1` (centres undefined) was tested, and the max response, negative = inhibition was -2.29% (inactive).
In the case of `Cc1cc(OCCCN2CCN(Cc3ccccc3)CC2)ccc1[N+](=O)[O-]`, the max response, negative = inhibition is reported as -14.9% (inactive).
With `O=C(O)c1ccccc1-c1cccc2nncn12` the max response, negative = inhibition was 0% (inactive).
In the case of `Cc1cccc(N(CC(=O)N2CCCC2)S(C)(=O)=O)c1C`, the max response, negative = inhibition is reported as -2.72% (inactive).
In the case of `COC(=O)c1ccc2nc(-c3ccc(C)cc3)c(Cc3ccc(OC)cc3C)n2c1`, the max response, negative = inhibition is reported as 0.363% (inactive).
`O=C(OCc1ccccc1)N1CCC2CC1c1ccc(-c3ccc4c(c3)OCO4)cc12` (centres undefined) was tested, and the max response, negative = inhibition was -78.9% (active).
For `COc1ccccc1/C=C/CN1CCC(CO)(Cc2ccccc2)CC1`, the max response, negative = inhibition was -76.1% (active).
In the case of `COC(=O)[C@]12CCCCC=C1N(Cc1ccco1)C(=O)[C@H](CC(=O)NCC1CCCCC1)C2`, the max response, negative = inhibition is reported as -0.188% (inactive).
For `C[C@H](NC(=O)[C@@H]1CCCN1C(=O)[C@@H]1CCCN1C(=O)c1ccccc1)c1ccccc1`, the max response, negative = inhibition was -14.2% (inactive).
In the case of `CC1(C(=O)NS(=O)(=O)Cc2cccc(Cl)c2)CCN1C(=O)Cc1ccc(Cl)cc1Cl` (centres undefined), the max response, negative = inhibition is reported as 5.64% (inactive).
